# Records with an inconclusive call do not appear. Active and inactive are the calls of the source. The calls were made as follows: active = hit-call score of the fitted dose curve at least 0.9, where 1 is the maximum; inconclusive = response in the unintended direction; inactive = score below 0.9.
# Test system: not listed separately
# Assay: TOX21_p53_BLA_p2_viability: Viability Assessment in the Tox21 HCT-116 p53 Agonism Beta-lactamase Assay, Phase 2 (AID 2283591);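 also: compound exposure lasted 16 h at 37 °C; actives lower the ATP signal meaning cytotoxicity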
# Summary of the method: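 HCT-116 p53-bla cells (4000/well) rested 5 h at 37C, then received compounds in DMSO (217-fold dilution) for 16 h at 37C, 5% CO2. After the CCF4 read, CellTiter-Glo was added; ATP luminescence was read after 30 min at room temperature.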
row,Structure (SMILES),outcome
1,Clc1cc2c(cc1Cl)Oc1cc(Cl)c(Cl)cc1O2,inactive
2,CC(C)NCC(O)c1ccc([N+](=O)[O-])cc1 (stereo not given),inactive
3,CCCCC/C=C\C/C=C\C/C=C\C/C=C\CCCC(=O)NCC(=O)O,inactive
4,O=C(O)c1ccccc1C(=O)Nc1cccc2ccccc12,inactive
5,CCN1C[C@]2(COC)[C@H](O)C[C@H](OC)[C@@]34[C@@H]5C[C@@]6(O)[C@H](OC(=O)c7ccccc7)[C@@H]5[C@@](OC(C)=O)([C@@H]([C@H](OC)[C@H]23)[C@@H]14)[C@@H](O)[C@@H]6OC,inactive
6,COc1cc(CCN)cc(OC)c1OC,inactive
7,COC(=O)[C@@H]1[C@H]2CC[C@@H](C[C@H]1OC(=O)c1ccccc1)N2C,inactive
8,O=S1(=O)OCCO1,inactive
9,Cc1cc(C)c(C(=O)P(=O)(C(=O)c2c(C)cc(C)cc2C)c2ccccc2)c(C)c1,inactive
10,CCCN1CCC[C@@H]2Cc3nc(N)ncc3C[C@H]21,inactive
11,CC1=C2[C@H]3OC(=O)[C@@H](C)[C@@H]3CC[C@@]2(C)C=CC1=O,inactive
12,CCC(=O)OC1(c2ccccc2)CCN(C)CC1,inactive

# Molecular target: Cellular tumor antigen p53 (Homo sapiens) (UniProt P04637)
# Sequence (P04637 whole entry, looked up): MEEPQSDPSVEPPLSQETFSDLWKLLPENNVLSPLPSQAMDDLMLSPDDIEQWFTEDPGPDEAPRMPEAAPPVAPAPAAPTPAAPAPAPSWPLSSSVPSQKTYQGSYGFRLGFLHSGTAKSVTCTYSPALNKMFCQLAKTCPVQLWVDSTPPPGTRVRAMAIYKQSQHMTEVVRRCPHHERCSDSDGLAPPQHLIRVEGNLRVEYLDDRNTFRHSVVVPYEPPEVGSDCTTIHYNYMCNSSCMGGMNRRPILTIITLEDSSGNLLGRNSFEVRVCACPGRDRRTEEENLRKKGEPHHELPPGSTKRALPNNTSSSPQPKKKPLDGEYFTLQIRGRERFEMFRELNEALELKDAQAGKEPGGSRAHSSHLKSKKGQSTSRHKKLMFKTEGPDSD
# Assay: TOX21_p53_BLA_p2_ratio: Tox21 HCT-116 p53 Agonism Beta-lactamase Assay, Ratio, Phase 2 (AID 2283592)
# Summary of the method: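 Read-out is the blue/green (460/530 nm, 405 nm excitation) ratio after 2 h CCF4-AM loading, fitted as gain versus DMSO. Compounds, pinned at 217-fold dilution from DMSO stocks, stayed 16 h on HCT-116 beta-lactamase reporter cells seeded 5 h earlier.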
Structure (SMILES),outcome,AC50
CNC(=O)NC(O)C(Cl)(Cl)Cl (stereo not given),inactive,–
Cc1nnc2n1-c1sc(CCc3ccc(CC(C)C)cc3)cc1C(c1ccccc1Cl)=NC2C (stereo not given),–,31 µM (active)
NCCCNCCCN,inactive,–
CCSC(=O)Cl,inactive,–
CN(C)CCc1c[nH]c2cccc(OP(=O)(O)O)c12,inactive,–
Clc1ccc(C2(Cn3cncn3)OCCO2)c(Cl)c1,inactive,–
CCCCNCC(O)c1ccc(O)cc1 (stereo not given),inactive,–
CCC(C(N)=O)N1CCCC1=O (stereo not given),inactive,–
ClC(Cl)(Cl)C(Cl)(Cl)Cl,inactive,–
C=CCOC(C)=O,inactive,–
Cc1coc2c1CCC(C)C2 (stereo not given),inactive,–
ClCC1CO1 (stereo not given),inactive,–
CN1C[C@H](CNC(=O)OCc2ccccc2)C[C@@H]2c3cccc4c3c(cn4C)C[C@H]21,inactive,–
CCOC(=O)N(C)C(=O)CSP(=S)(OCC)OCC,inactive,–
CCN(CC)Cc1nccn1-c1ccc([N+](=O)[O-])cc1C(=O)c1ccccc1Cl,inactive,–
CC(=O)C(C)(C)C,inactive,–
O=C1c2ccccc2C(=O)c2ccccc21,inactive,–
CON(C)C(=O)Nc1ccc(Br)cc1,inactive,–
O=[N+]([O-])c1cccc(O)c1,inactive,–
NP(N)(=O)NC(=O)c1ccc(F)cc1,inactive,–

Structure (SMILES),outcome,AC50
C=CCC1([C@@H](C)CCC)C(=O)NC(=O)NC1=O,inactive,–
c1ccc2c(c1)CCNC2,inactive,–
ClCC(Br)CBr (stereo not given),inactive,–
CC(Cl)(Cl)[N+](=O)[O-],inactive,–
O=[N+]([O-])CCO,inactive,–
[2H]C([2H])([2H])[C@H](N)Cc1ccccc1,inactive,–
COC1CC(=C(c2cccs2)c2cccs2)C[N+](C)(C)C1 (stereo not given),inactive,–
Clc1cc2c(cc1Cl)Oc1cc(Cl)c(Cl)cc1O2,inactive,–
CC(C)NCC(O)c1ccc([N+](=O)[O-])cc1 (stereo not given),inactive,–
CCCCC/C=C\C/C=C\C/C=C\C/C=C\CCCC(=O)NCC(=O)O,inactive,–
O=C(O)c1ccccc1C(=O)Nc1cccc2ccccc12,inactive,–
CCN1C[C@]2(COC)[C@H](O)C[C@H](OC)[C@@]34[C@@H]5C[C@@]6(O)[C@H](OC(=O)c7ccccc7)[C@@H]5[C@@](OC(C)=O)([C@@H]([C@H](OC)[C@H]23)[C@@H]14)[C@@H](O)[C@@H]6OC,inactive,–
COc1cc(CCN)cc(OC)c1OC,inactive,–
COC(=O)[C@@H]1[C@H]2CC[C@@H](C[C@H]1OC(=O)c1ccccc1)N2C,inactive,–
O=S1(=O)OCCO1,inactive,–
Cc1cc(C)c(C(=O)P(=O)(C(=O)c2c(C)cc(C)cc2C)c2ccccc2)c(C)c1,inactive,–
CCCN1CCC[C@@H]2Cc3nc(N)ncc3C[C@H]21,inactive,–
CC1=C2[C@H]3OC(=O)[C@@H](C)[C@@H]3CC[C@@]2(C)C=CC1=O,inactive,–
CCC(=O)OC1(c2ccccc2)CCN(C)CC1,inactive,–

# Test system: not listed separately
# Assay: TOX21_p53_BLA_p4_viability: Viability Assessment in the Tox21 HCT-116 p53 Agonism Beta-lactamase Assay, Phase 4 (AID 2283597);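 also: hits lower the luminescence signal meaning cytotoxicity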
# Summary of the method: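 Cytotoxicity as reduced cellular ATP (CellTiter-Glo luminescence, 30 min room temperature), measured in the same wells following the CCF4 FRET p53 reading. Human HCT-116 cells received compounds in DMSO (217-fold dilution) for 16 h.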
Structure (SMILES),outcome,AC50
CNC(=O)NC(O)C(Cl)(Cl)Cl (stereo not given),inactive,–
Cc1nnc2n1-c1sc(CCc3ccc(CC(C)C)cc3)cc1C(c1ccccc1Cl)=NC2C (stereo not given),–,24.8 µM (active)
NCCCNCCCN,inactive,–
CCSC(=O)Cl,inactive,–
ClCC1CO1 (stereo not given),inactive,–
CN1C[C@H](CNC(=O)OCc2ccccc2)C[C@@H]2c3cccc4c3c(cn4C)C[C@H]21,–,38.7 µM (active)
CCOC(=O)N(C)C(=O)CSP(=S)(OCC)OCC,inactive,–
CCN(CC)Cc1nccn1-c1ccc([N+](=O)[O-])cc1C(=O)c1ccccc1Cl,inactive,–
O=C1c2ccccc2C(=O)c2ccccc21,inactive,–
CON(C)C(=O)Nc1ccc(Br)cc1,inactive,–
O=[N+]([O-])c1cccc(O)c1,inactive,–
NP(N)(=O)NC(=O)c1ccc(F)cc1,inactive,–
C=CCC1([C@@H](C)CCC)C(=O)NC(=O)NC1=O,inactive,–
c1ccc2c(c1)CCNC2,inactive,–
ClCC(Br)CBr (stereo not given),inactive,–
O=[N+]([O-])CCO,inactive,–
Clc1cc2c(cc1Cl)Oc1cc(Cl)c(Cl)cc1O2,inactive,–
CC(C)NCC(O)c1ccc([N+](=O)[O-])cc1 (stereo not given),inactive,–
CCN1C[C@]2(COC)[C@H](O)C[C@H](OC)[C@@]34[C@@H]5C[C@@]6(O)[C@H](OC(=O)c7ccccc7)[C@@H]5[C@@](OC(C)=O)([C@@H]([C@H](OC)[C@H]23)[C@@H]14)[C@@H](O)[C@@H]6OC,inactive,–
COc1cc(CCN)cc(OC)c1OC,inactive,–
COC(=O)[C@@H]1[C@H]2CC[C@@H](C[C@H]1OC(=O)c1ccccc1)N2C,inactive,–
O=S1(=O)OCCO1,inactive,–
CCCN1CCC[C@@H]2Cc3nc(N)ncc3C[C@H]21,inactive,–
CC1=C2[C@H]3OC(=O)[C@@H](C)[C@@H]3CC[C@@]2(C)C=CC1=O,inactive,–
